# According to the supplement of paper PMC8728848:
# The entries come from a sample that favours the strongest signals as a whole.
# B1: DCL-1 (Homo sapiens), Q8IX05 (protein)
# chain: MLRAALPALLLPLLGLAAAAVADCPSSTWIQFQDSCYIFLQEAIKVESIEDVRNQCTDHGADMISIHNEEENAFILDTLKKQWKGPDDILLGMFYDTDDASFKWFDNSNMTFDKWTDQDDDEDLVDTCAFLHIKTGEWKKGNCEVSSVEGTLCKTAIPYKRKYLSDNHILISALVIASTVILTVLGAIIWFLYKKHSDSRFTTVFSTAPQSPYNEDCVLVVGEENEYPVQFD
# Legend:
# Experiment in all cases: glycan array binding signal (z-score within array); higher = stronger binding
# Details in all cases: glycan notation: IUPAC condensed, linker removed
# [1] = biological target: Fuc(a1-2)Gal(b1-3)GlcNAc(b1-2)Man(a1-3)[Fuc(a1-2)Gal(b1-3)GlcNAc(b1-2)Man(a1-6)]Man(b1-4)GlcNAc(b1-4)GlcNAc
# Method in brief: (§1)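 Columns mapping to the same glycan were averaged after glycan names were converted to IUPAC-condensed notation. The data come from 3228 arrays in the Consortium for Functional Glycomics database, limited to those with an available protein sequence. Binding is reported as a within-array Z-score averaged across arrays of one protein sequence and across linkers.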
# [2] = biological target: Fuc(a1-2)Gal(b1-3)GlcNAc(b1-3)Gal(b1-4)Glc
# Method in brief: as §1
# [3] = biological target: Fuc(a1-2)Gal(b1-3)GlcNAc(b1-3)[Fuc(a1-3)[Gal(b1-4)]GlcNAc(b1-6)]Gal(b1-4)Glc
# Method in brief: as §1
# [4] = biological target: Fuc(a1-2)Gal(b1-3)[Fuc(a1-4)]GlcNAc(b1-2)Man(a1-3)[Fuc(a1-2)Gal(b1-3)[Fuc(a1-4)]GlcNAc(b1-2)Man(a1-6)]Man(b1-4)GlcNAc(b1-4)GlcNAc
# Method in brief: as §1
# [5] = biological target: Fuc(a1-2)Gal(b1-4)Glc
# Method in brief: as §1
# [6] = biological target: Fuc(a1-2)Gal(b1-4)GlcNAc(b1-2)[Fuc(a1-2)Gal(b1-4)GlcNAc(b1-4)]Man(a1-3)[Fuc(a1-2)Gal(b1-4)GlcNAc(b1-2)Man(a1-6)]Man(b1-4)GlcNAc(b1-4)GlcNAc
# Method in brief: as §1
# [7] = biological target: Fuc(a1-2)Gal(b1-4)[Fuc(a1-3)]GlcNAc(b1-3)GalNAc
# Method in brief: as §1
# [8] = biological target: Fuc(a1-2)[Gal(a1-3)]Gal(b1-3)GlcNAc
# Method in brief: as §1
# [9] = biological target: Fuc(a1-2)[Gal(a1-3)]Gal(b1-4)GlcNAc
# Method in brief: as §1
# [10] = biological target: Fuc(a1-2)[GalNAc(a1-3)]Gal(b1-3)GlcNAc(b1-2)Man(a1-3)[Fuc(a1-2)[GalNAc(a1-3)]Gal(b1-3)GlcNAc(b1-2)Man(a1-6)]Man(b1-4)GlcNAc(b1-4)[Fuc(a1-6)]GlcNAc
# Method in brief: as §1
# [11] = biological target: Fuc(a1-2)[GalNAc(a1-3)]Gal(b1-4)GlcNAc
# Method in brief: as §1
# [12] = biological target: Fuc(a1-2)[GalNAc(a1-3)]Gal(b1-4)GlcNAc(b1-2)Man(a1-3)[Fuc(a1-2)[GalNAc(a1-3)]Gal(b1-4)GlcNAc(b1-2)Man(a1-6)]Man(b1-4)GlcNAc(b1-4)GlcNAc
# Method in brief: as §1
# [13] = biological target: Fuc(a1-3)[Gal3S(b1-4)]GlcNAc6S
# Method in brief: as §1
# [14] = biological target: Gal(a1-3)Fuc(a1-2)Gal(b1-4)GlcNAc(b1-3)[Gal(a1-3)Fuc(a1-2)Gal(b1-4)GlcNAc(b1-6)]GalNAc
# Method in brief: as §1
# [15] = biological target: Gal(a1-3)Gal(b1-4)GlcNAc
# Method in brief: as §1
# [16] = biological target: Gal(a1-3)[Gal(a1-4)]Gal(b1-4)GlcNAc
# Method in brief: as §1
# [17] = biological target: Gal(a1-4)Gal(b1-4)Glc
# Method in brief: as §1
# [18] = biological target: Gal(a1-4)Gal(b1-4)GlcNAc
# Method in brief: as §1
# [19] = biological target: Gal(a1-4)Gal(b1-4)GlcNAc(b1-3)Gal(b1-4)Glc
# Method in brief: as §1
# [20] = biological target: Gal(b1-3)GlcNAc(b1-2)[Gal(b1-3)GlcNAc(b1-6)]Man(a1-6)[Gal(b1-3)GlcNAc(b1-2)Man(a1-3)]Man(b1-4)GlcNAc(b1-4)GlcNAc
# Method in brief: as §1
# [21] = biological target: Gal(b1-3)GlcNAc(b1-3)Gal(b1-4)GlcNAc
# Method in brief: as §1
# [22] = biological target: Gal(b1-4)Gal
# Method in brief: as §1
# [23] = biological target: Gal(b1-4)Glc6S
# Method in brief: as §1
# [24] = biological target: Gal(b1-4)GlcNAc(b1-3)Gal(b1-4)GlcNAc
# Method in brief: as §1
# [25] = biological target: Gal(b1-6)Gal
# Method in brief: as §1
# [26] = biological target: Gal3S(b1-4)[Fuc(a1-3)]Glc6S
# Method in brief: as §1
# [27] = biological target: Gal4S(b1-4)GlcNAc
# Method in brief: as §1
# [28] = biological target: Gal6S(b1-4)Glc
# Method in brief: as §1
# [29] = biological target: GalNAc(b1-3)Gal
# Method in brief: as §1
# [30] = biological target: GalNAc(b1-4)Gal(b1-4)Glc
# Method in brief: as §1
# [31] = biological target: Glc(b1-4)Glc
# Method in brief: as §1
# [32] = biological target: Glc(b1-6)Glc
# Method in brief: as §1
# [33] = biological target: GlcNAc(a1-6)Gal(b1-4)GlcNAc
# Method in brief: as §1
# [34] = biological target: GlcNAc(b1-2)[GlcNAc(b1-4)]Man(a1-3)[GlcNAc(b1-4)][GlcNAc(b1-2)[GlcNAc(b1-6)]Man(a1-6)]Man(b1-4)GlcNAc(b1-4)GlcNAc
# Method in brief: as §1
# [35] = biological target: GlcNAc(b1-4)Gal(b1-4)GlcNAc
# Method in brief: as §1
# [36] = biological target: Man(a1-2)Man(a1-3)[Man(a1-2)Man(a1-6)]Man(a1-6)[Man(a1-2)Man(a1-2)Man(a1-3)]Man(b1-4)GlcNAc(b1-4)GlcNAc
# Method in brief: as §1
# [37] = biological target: Man(a1-3)[Man(a1-6)]Man(a1-6)[Man(a1-2)Man(a1-3)]Man(b1-4)GlcNAc(b1-4)GlcNAc
# Method in brief: as §1
# [38] = biological target: Neu5Ac(a2-3)Gal(b1-3)GalNAc(b1-3)Gal(a1-4)Gal(b1-4)Glc
# Method in brief: as §1
# [39] = biological target: Neu5Ac(a2-3)Gal(b1-3)GlcNAc(b1-3)GalNAc
# Method in brief: as §1
# [40] = biological target: Neu5Ac(a2-3)Gal(b1-4)GlcNAc(b1-6)[Neu5Ac(a2-3)Gal(b1-3)]GalNAc
# Method in brief: as §1
# [41] = biological target: Neu5Ac(a2-3)Gal(b1-4)[Fuc(a1-3)]GlcNAc(b1-3)Gal
# Method in brief: as §1
# [42] = biological target: Neu5Ac(a2-3)Gal(b1-4)[Fuc(a1-3)]GlcNAc(b1-3)GalNAc
# Method in brief: as §1
# [43] = biological target: Neu5Ac(a2-6)Gal(b1-4)GlcNAc(b1-2)Man(a1-3)[Neu5Ac(a2-6)Gal(b1-4)GlcNAc(b1-2)Man(a1-6)]Man(b1-4)GlcNAc(b1-4)GlcNAc
# Method in brief: as §1
# [44] = biological target: Neu5Ac(a2-6)Gal(b1-4)GlcNAc(b1-3)Gal(b1-4)GlcNAc(b1-3)Gal(b1-4)GlcNAc
# Method in brief: as §1
# [45] = biological target: Neu5Ac9Ac(a2-3)Gal(b1-4)GlcNAc
# Method in brief: as §1
binder,measurement,setting,value
B1,glycan array binding signal (z-score),[1],0.687
same,glycan array binding signal (z-score),[2],-0.715
same,glycan array binding signal (z-score),[3],0.156
same,glycan array binding signal (z-score),[4],-0.488
same,glycan array binding signal (z-score),[5],0.028
same,glycan array binding signal (z-score),[6],-0.471
same,glycan array binding signal (z-score),[7],1.87
same,glycan array binding signal (z-score),[8],3.01
same,glycan array binding signal (z-score),[9],-0.77
same,glycan array binding signal (z-score),[10],-0.151
same,glycan array binding signal (z-score),[11],-0.734
same,glycan array binding signal (z-score),[12],0.221
same,glycan array binding signal (z-score),[13],-0.491
same,glycan array binding signal (z-score),[14],0.69
same,glycan array binding signal (z-score),[15],0.709
same,glycan array binding signal (z-score),[16],-0.245
same,glycan array binding signal (z-score),[17],-0.289
same,glycan array binding signal (z-score),[18],0.053
same,glycan array binding signal (z-score),[19],-0.496
same,glycan array binding signal (z-score),[20],2.22
same,glycan array binding signal (z-score),[21],-0.606
same,glycan array binding signal (z-score),[22],-0.028
same,glycan array binding signal (z-score),[23],0.595
same,glycan array binding signal (z-score),[24],2.35
same,glycan array binding signal (z-score),[25],-0.915
same,glycan array binding signal (z-score),[26],0.532
same,glycan array binding signal (z-score),[27],-0.14
same,glycan array binding signal (z-score),[28],0.156
same,glycan array binding signal (z-score),[29],-0.083
same,glycan array binding signal (z-score),[30],-0.041
same,glycan array binding signal (z-score),[31],-0.786
same,glycan array binding signal (z-score),[32],-0.407
same,glycan array binding signal (z-score),[33],6.83
same,glycan array binding signal (z-score),[34],0.126
same,glycan array binding signal (z-score),[35],-0.427
same,glycan array binding signal (z-score),[36],2.43
same,glycan array binding signal (z-score),[37],10.6
same,glycan array binding signal (z-score),[38],3.04
same,glycan array binding signal (z-score),[39],-0.021
same,glycan array binding signal (z-score),[40],0.223
same,glycan array binding signal (z-score),[41],0.066
same,glycan array binding signal (z-score),[42],5.12
same,glycan array binding signal (z-score),[43],0.079
same,glycan array binding signal (z-score),[44],-1.67
same,glycan array binding signal (z-score),[45],2.38
